Bioassay records from PubChem BioAssay.
IDE inh: cellular human IDE inhibition. 320,000 tested, 0.41% active. HEK cells, FAbetaB cleavage, fluorescence polarization. inhibition, % at 5.59 µM;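 active = percent inhibition above the average of all tested compounds plus 3 SD, set per screening campaign, cut at about 16% in these data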;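 note: IDE supplied by intact live HEK cells; FP after avidin binding of uncleaved biotin substrate so inhibition keeps polarization high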
PP5 primary: blocks human protein phosphatase 5 activity; P53041; purified PP5c, OMFP substrate fluorescence; inhibition, % at 6.7 µM; 320,000 tested, 0.18% active; AID 1987;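 active = inhibition above the campaign's mean inhibition across all tested compounds plus 3 SD, cut at about 9.5% in these data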
Target sequence (P53041 whole entry, looked up): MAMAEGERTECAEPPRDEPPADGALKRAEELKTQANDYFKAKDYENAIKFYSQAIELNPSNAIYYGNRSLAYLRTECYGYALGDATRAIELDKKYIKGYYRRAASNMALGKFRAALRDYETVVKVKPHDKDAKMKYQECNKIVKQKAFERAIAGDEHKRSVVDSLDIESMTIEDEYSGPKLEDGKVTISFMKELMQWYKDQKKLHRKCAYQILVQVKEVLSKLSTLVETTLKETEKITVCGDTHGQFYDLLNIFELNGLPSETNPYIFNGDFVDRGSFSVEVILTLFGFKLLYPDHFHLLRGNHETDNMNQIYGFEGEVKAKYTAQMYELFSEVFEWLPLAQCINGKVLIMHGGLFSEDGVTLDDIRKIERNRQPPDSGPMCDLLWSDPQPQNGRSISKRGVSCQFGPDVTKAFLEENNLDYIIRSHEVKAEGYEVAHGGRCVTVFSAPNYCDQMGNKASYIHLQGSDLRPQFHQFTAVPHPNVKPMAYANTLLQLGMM
IDE cell activ: boosts human insulin-degrading enzyme activity in HEK cells; P14735; FAbeta-B cleavage, fluorescence polarization; 0% vehicle, 100% cell-free pure enzyme wells; activation, % at 5.96 µM; 340,000 tested, 0.073% active; AID 493087;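 active = activation above the mean of all tested compounds plus 3 SD, set per screening campaign, cut at about 17% in these data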
PP1 counter: counter-screen for PP5 inhibitors: inhibitors of human PP1-alpha; P62136; purified PP1alpha, OMFP fluorescence; inhibition, % at 6.7 µM; 320,000 tested, 0.9% active;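 active = inhibition above the mean inhibition of all tested compounds plus 3 SD, computed separately for each screening campaign, cut at about 15% in these data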
SKKanGAS inh: inhibitors of SKKanGAS S. pyogenes growth in kanamycin (SK-promoter or general growth effect); inhibition, % at 7.5 µM; BacTiter-Glo, 6 h; AID 1662; 300,000 tested, 1.3% active;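 active = mean replicate score, as percent of positive control median, at least 50; inconclusive = mean below 50 but one replicate at or above 50; inactive = mean and every replicate below 50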;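 note: strain carries kanamycin resistance gene driven by streptokinase promoter and grows in 40 µg/ml kanamycin; loss of luminescence reflects streptokinase promoter inhibition or plain growth inhibition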
Exocytosis inh: lytic granule exocytosis inhibition | 360,000 tested, 0.66% active | inhibition, % at 10 µM | TALL-104 LAMP-1 surface exposure, flow cytometry; cells stimulated with thapsigargin and PMA;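 active = inhibition above about 55%, limit read from the data; inconclusive = no clear call, values can overlap the other calls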
Numbers stand for hits; n = inactive; u = inconclusive; x = no result shown. A selection: hits, their analogues and other compounds. The true share with any hit is near 2.8%.

SMILES	IDE inh	PP5 primary	IDE cell activ	PP1 counter	SKKanGAS inh	Exocytosis inh
COc1cccc(C(=O)Nc2nnc(-c3ccc(F)cc3)o2)c1	n	n	n	n	91	n
Cc1cc(Nc2ccccc2)nn1C(=O)c1ccc(Br)cc1	n	n	n	n	50.3	n
Cc1nn(-c2ccccc2)c(C)c1/C=N/Nc1nc2ccccc2[nH]1	n	n	n	n	60.0	n
COc1cc2[nH]c3c(=O)n4c(nc3c2cc1OC)SCCC4	n	n	n	n	n	n
O=C(O)c1ccc(NC(=S)NC(=O)c2ccc(-c3ccc(Br)cc3)o2)cc1	n	n	n	n	55.1	n
CC(=O)Nc1nc2ccccc2n1Cc1ccc(Cl)cc1	n	n	n	n	64	n
COc1cccc(-c2nnc(NC(=O)c3ccc4ncsc4c3)o2)c1	n	n	n	n	69	n
Cc1ccc(NC(=O)c2ccc(NCCCN3CCC(C)CC3)c([N+](=O)[O-])c2)cc1F	n	n	n	n	n	68
COCCN(C(=O)COC(=O)CCOc1cccc(C)c1)c1c(N)n(Cc2ccccc2)c(=O)[nH]c1=O	n	n	n	n	n	n
Cc1nn(Cc2ccc(Cl)cc2Cl)c(C)c1NC(=O)c1sc2ccccc2c1Cl	n	n	n	n	n	n
CCn1c(SCc2nc3scc(-c4ccccc4)c3c(=O)[nH]2)nnc1-c1cccs1	n	n	n	n	n	n
Cc1ccnc(NC(=O)c2cccc(S(=O)(=O)N3CCCC3)c2)c1	n	n	n	n	n	n
O=C(O)CCCCCNC(=O)Cn1nnc2ccccc2c1=O	n	n	n	n	n	n
Cc1cccc2sc(NNC(=O)c3cc(-c4cccs4)nc4ccccc34)nc12	n	n	n	n	87.7	n
COc1ccc(/C=C/C(=O)NC(=S)NNC(=O)c2c(-c3ccccc3)noc2C)cc1	n	n	n	17	89	n
CN(C)CCCNc1ncnc2sc(-c3ccccc3)cc12	n	n	n	n	n	n
Cc1cc(C)n(CCC(=O)N2CCCC(N3CCN(c4cccc(Cl)c4)CC3)C2)n1 (centres undefined)	n	n	n	n	n	n
COC(=O)c1nc(NC(=S)NC(=O)c2cccs2)sc1C	n	n	n	n	60	n
O=[N+]([O-])c1ccc(Cc2ccccn2)c([N+](=O)[O-])c1	n	n	n	n	n	n
COCCNC(=O)/C(C#N)=C/c1c(N2CCCCCC2)nc2ccccn2c1=O	n	n	n	n	n	n
O=C(NC1CCN(S(=O)(=O)c2cccc([N+](=O)[O-])c2)CC1)C1CCCCC1	n	n	n	16	n	n
CC(C)c1cccc(C(C)C)c1NC(=O)OC1CCCCC1	x	x	x	x	x	n
CCOC(=O)c1csc(-c2csc(CCNC(=O)c3ccccc3)n2)n1	x	x	x	x	x	n
O=C(O)c1ccccc1NC(=O)C1CCN(S(=O)(=O)c2cccc3nsnc23)CC1	n	n	32	n	n	n
COc1ccc2oc(=N)c(C(=O)Nc3cccc(C)c3C)cc2c1	n	n	n	n	n	n
SMILES	IDE inh	PP5 primary	IDE cell activ	PP1 counter	SKKanGAS inh	Exocytosis inh
CC(/C=C/c1ccc(N(C)C)cc1)=N/N=C1/NC(=O)CC(C(=O)Nc2ccc(Cl)cc2)S1 (centres undefined)	n	n	n	n	95.4	n
CCCCCCCCCCCCCCCCCCNc1ccn(C2OC(COP(=O)(O)OCC3OC(n4cc(F)c(=O)[nH]c4=O)CC3O)C(O)C2O)c(=O)n1 (centres undefined)	x	x	n	x	x	n
Cc1ccc(Nc2nc(N)nc(CN3CCN(c4ccccc4)CC3)n2)cc1Cl	n	n	n	n	87.5	n
Cc1ccccc1-n1c(SCC(=O)NC(N)=O)nc2sc(-c3ccccc3)cc2c1=O	n	n	n	n	86	n
CCC(Oc1ccccc1)C(=O)Nc1ccccc1N1CCCC1 (centres undefined)	n	n	n	n	n	n
CCCn1c(NC(=O)c2cccc(C)c2C)nc2ccccc21	n	n	n	n	52	n
COc1ccccc1NS(=O)(=O)c1cccc(C(=O)N/N=C/c2c(CO)cnc(C)c2O)c1	n	n	n	n	x	n
COC(=O)C(C(=O)OC)c1ccccc1[N+](=O)[O-]	n	n	n	n	n	n
CCCSC(=S)c1c(C)[nH]n(-c2ccccc2)c1=O	n	n	n	n	89	n
Cc1ccc(C2C=C(c3ccccc3OC(F)F)Nc3ncnn32)cc1 (centres undefined)	n	n	n	n	n	n
C/C(=N\NC(=O)C(c1ccccc1)c1ccccc1)c1ccccn1	n	n	n	n	69.5	n
Cc1cc(N/N=C/c2ccccc2O)c2ccccc2n1	n	n	n	n	n	76
COc1ccc(C(=O)COC(=O)CNS(=O)(=O)c2ccc(C)cc2)cc1	n	n	n	n	n	n
CO[C@H]1C=CO[C@@]2(C)Oc3c(C)c(O)c4c(O)c(c(C=NN5CCN(C)CC5)c(O)c4c3C2=O)NC(=O)C(C)=CC=C[C@H](C)[C@H](O)[C@@H](C)[C@@H](O)[C@@H](C)[C@H](OC(C)=O)[C@@H]1C	n	n	n	n	106	n
CCN(CC)S(=O)(=O)c1ccc(F)cc1	n	n	n	n	n	n
COc1ccc(-c2cc(C(=O)NN)n(-c3ccccc3)n2)cc1	n	n	n	n	n	n
Nc1ccn([C@@H]2O[C@H](CNCc3cnc(N4CCOCC4)s3)[C@@H](O)[C@H]2O)c(=O)n1	x	x	x	x	x	n
Cc1ccc(Cl)cc1N1CCN(Cc2nc3c(c(=O)[nH]c(=O)n3C)n2CCc2ccccc2)CC1	n	n	n	n	n	n
CC(C)=CCN1CCN(Cc2cnc(-c3ccccc3)s2)CC1CCO (centres undefined)	n	n	n	n	n	n
C/C(=N\NC(=O)c1cccc2ccccc12)c1ccccn1	x	x	n	x	79.0	n
CC(=O)Nc1ccc(NC(=O)c2ccc(-c3ccc([N+](=O)[O-])cc3)o2)cc1	n	n	n	16.4	n	n
Cc1nn(Cc2ccc(Cl)cc2Cl)c(C)c1NC(=O)NC12CC3CC(CC(C3)C1)C2	n	n	n	n	51	n
Cc1cc(OC(=O)c2ccc(S(=O)(=O)N(C)C)cc2)c([N+](=O)[O-])c(=O)[nH]1	n	n	n	n	n	n
CC(=O)Nc1ccc(S(=O)(=O)N2CCCN(c3nc(C)cc(C)c3C#N)CC2)cc1	n	n	n	n	n	n
CCOc1ccc(NC(=O)CCc2nnc3ccc(N4CCC5(CC4)OCCO5)nn23)cc1	n	n	n	n	n	n
SMILES	IDE inh	PP5 primary	IDE cell activ	PP1 counter	SKKanGAS inh	Exocytosis inh
O=C(Nc1ccc(C(=O)N2CCCCC2)cc1)[C@H]1O[C@@H](n2ccc(=O)[nH]c2=O)[C@H](O)[C@@H]1O	x	x	x	x	x	n
O=[N+]([O-])c1ccc(N=Nc2ncc[nH]2)cc1	x	x	n	x	n	79
COCCn1c(SCc2nc3scc(-c4ccc(Cl)cc4)c3c(=O)[nH]2)nnc1-c1cccc(C)c1	n	n	n	16	n	n
O=C(Nc1c(C(=O)O)[nH]c2ccc(F)cc12)c1cccc(C(F)(F)F)c1	n	n	n	n	n	n
CCOC(=O)c1cnn(-c2nc(-c3ccccc3F)cs2)c1C(F)(F)F	n	n	n	n	51.9	n
COc1ccc(OC)c(S(=O)(=O)N2CCC(C(=O)N(C)Cc3ccccc3)CC2)c1	n	n	n	n	n	n
